Measurements from PubChem BioAssay (EPA / NIEHS).
“And” between values parts separate entries of the source, which are not always exact repeats. Equal entries are not always repeated. Records with an inconclusive call do not appear. More than one record can exist for a structure, and the calls need not agree. The source made the active and inactive calls. Rule for the calls, unless noted: active = hit-call score of the fitted dose curve at least 0.9, where 1 is the maximum; inactive = score below 0.9.

Assays:
[1] = CCTE_Mundy_HCI_hNP1_CellTiter: CCTE's Cell Titer-Glo 2 Assay in human neuroprogenitor cells for Viability, Mundy Lab (AID 2284241; active = hit-call score of the fitted dose curve at least 0.9, where 1 is the maximum;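 for AC50: a hit is a drop in ATP luminescence versus DMSO meaning reduced viability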)
Outline: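 Viability read as luminescent ATP content (CellTiter-Glo, 30 min room temperature) twenty-four hours after dosing, relative to DMSO. Cells: WA09-derived hNP1 neuroprogenitors on poly-L-ornithine/laminin, plated 40 to 44 hours before chemical.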

[2] = CCTE_Mundy_HCI_Cortical_Synap_Neur_Matur_NeuronCount: CCTE's Synaptogenesis and Neurite Maturation Assay in rat cortical cells for Neuron Count, Mundy Lab (AID 2284242; active = hit-call score of the fitted dose curve at least 0.9, where 1 is the maximum;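 for AC50: neuron number from Hoechst nuclei and MAP2 staining by high-content imaging; hits reduce neuron count versus DMSO baseline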)
Experimental: CCTE_Mundy_HCI_Cortical_Synap&Neurite_Matur is a multiplexed, cell-based-readout assay that uses rat primary cortical cells with measurements taken at 288.33 hours after chemical dosing in a microplate: 96-well plate.CCTE_Mundy_HCI_Cortical_Synap_Neur_Matur_NeuronCount is one of eight components of the CCTE_Mundy_HCI_Cortical_Synap&Neurite_Matur assay. It measures cell viability related to number of neurons using High Content Imaging of fluorescently labelled markers.[…] Using a type of morphology reporter, loss -of-signal activity can be used to understand developmental effects.
Cells are plated onto 96 well plates and allowed 2 hr for attachment to the substrate. At days in vitro (DIV) 5, Cytosine Arabinoside (AraC) is added to arrest glial cell growth. Chemicals are dosed and a media change is performed at DIV 7 of differentiation and is continued through DIV 12 when the experiment is terminated. Cells are fixed with […] and Hoechst Dye. Cells are stained using Millipore Mouse anti-MAP2MAB3418 (1:800) and Millipore Rabbit anti-Synaptophysinsc-1750 (1:250) primary antibodies and Alexa Fluor-488 goat anti-mouse and AlexaFluor-546 goat anti-rabbit secondary antibodies to label neuronal cell nuclei, synapses and neurites. A Cellomics ArrayScan VTi HCS Reader is used for automated image acquisition and analysis of neurite outgrowth.

[3] = read-out: Interleukin 17F (IL17F), IL17F (gene 112744); experiment: BSK_BT_xIL17F: BioMAP Diversity Plus: BT Assay for Interleukin 17F (IL17F) Biomarker Activity (AID 2284243); details: primary human B cells with PBMC
Outline: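 Human PBMC co-cultured with B cells, compound exposure 24 h; secreted IL-17F quantified by Luminex xMAP, referenced to DMSO control. PBMC viability measured in parallel by Alamar Blue reduction.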

[4] = read-out: Actin alpha 1 (ACTA1), ACTA1 (gene 58); experiment: BSK_MyoF_ACTA1: BioMAP Diversity Plus: MyoF Assay for Actin alpha 1 (ACTA1) Biomarker Activity (AID 2284244); details: primary human lung fibroblasts
Outline: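 Cells were exposed to chemical for 24 h before a-SMA levels were quantified by ELISA in human lung fibroblasts. Increases were fitted against DMSO as negative control; parallel SRB staining (0.1% after 10% TCA fixation, 560 nm) assessed cytotoxicity.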

[5] = read-out: Interleukin 2 (IL2), IL2 (gene 3558); experiment: BSK_BT_xIL2: BioMAP Diversity Plus: BT Assay for Interleukin 2 (IL2) Biomarker Activity (AID 2284245); details: primary human B cells with PBMC
Outline: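 The BT system combines human B cells with peripheral blood mononuclear cells. Twenty-four hours after chemical dosing, secreted IL-2 was measured with xMAP bead technology, and responses were analyzed as increases over DMSO controls.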

[6] = read-out: Basic fibroblast growth factor (bFGF), FGF2 (gene 2247); experiment: BSK_MyoF_bFGF: BioMAP Diversity Plus: MyoF Assay for Basic fibroblast growth factor (bFGF) Biomarker Activity (AID 2284246); details: primary human lung fibroblasts
Outline: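 Chemicals are added to human lung fibroblast cultures and incubated 24 h. bFGF is then measured by ELISA, while parallel cultures receive SRB staining for total protein as a cytotoxicity check. Data are fitted upward against DMSO.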

[7] = read-out: Collagen IV, COL4A1 (gene 1282); experiment: BSK_MyoF_CollagenIV: BioMAP Diversity Plus: MyoF Assay for Collagen IV Biomarker Activity (AID 2284247); details: primary human lung fibroblasts
Outline: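 Human lung fibroblast system, 24 h chemical exposure. Endpoint: Collagen IV by ELISA, upward fit vs DMSO.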

[8] = read-out: Monokine induced gamma interferon (MIG), CXCL9 (gene 4283); experiment: BSK_KF3CT_MIG: BioMAP Diversity Plus: KF3CT Assay for Monokine induced gamma interferon (MIG) Biomarker Activity (AID 2284248); details: primary human keratinocytes with fibroblasts
Outline: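 Human keratinocyte–foreskin fibroblast co-culture; MIG measured by ELISA 24 h after chemical dosing, fitted upward versus DMSO. Cytotoxicity was assessed in parallel cultures by SRB total-protein staining read at 560 nm.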

[9] = read-out: Vascular cell adhesion molecule 1 (VCAM1), VCAM1 (gene 7412); experiment: BSK_BF4T_VCAM1: BioMAP Diversity Plus: BF4T Assay for Vascular cell adhesion molecule 1 (VCAM1) Biomarker Activity (AID 2284249); details: primary human bronchial epithelial cells with fibroblasts
Outline: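 Cell-surface VCAM-1 quantified by ELISA after 24 h chemical exposure of human bronchial epithelial/dermal fibroblast co-cultures, with SRB staining in parallel wells for cytotoxicity; DMSO baseline, positive-direction fitting.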

[10] = read-out: Collagen I, COL1A1 (gene 1277); experiment: BSK_hDFCGF_CollagenI: BioMAP Diversity Plus: hDFCGF Assay for Collagen I Biomarker Activity (AID 2284250); details: primary human foreskin fibroblasts
Outline: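 Collagen I ELISA, primary human foreskin fibroblasts, 24 h chemical exposure, DMSO = negative control/baseline, positive fitting direction.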

Measured: AC50

CCOc1ccc(C(C)(C)COCc2cccc(Oc3ccccc3)c2)cc1
active: [2] 15 µM
inactive: [1]

ClC(Cl)=C(c1ccc(Cl)cc1)c1ccccc1Cl
active: [3] 32.2 µM | [4] 5.45 µM | [5] 31.4 µM | [6] 9.45 µM | [7] 9.38 µM

CCOP(=S)(OCC)SCn1nnc2ccccc2c1=O
active: [3] 24 µM
inactive: [4] | [5] | [6] | [7]

CCOP(=S)(OCC)SCSCC
active: [2] 78.4 µM
inactive: [1]

CC(Cl)CN(C)C (centres undefined)
inactive: [3] | [4] | [5] | [6] | [7]

CC(C)Nc1ccc(Nc2ccccc2)cc1
active: [3] 4.55 µM | [4] 22.7 µM | [5] 5.05 µM | [6] 30.5 µM | [7] 20 µM

CCOP(=S)(OCC)SCSc1ccc(Cl)cc1
inactive: [3] | [5] | [6]
active: [4] 3.97 µM | [7] 0.0408 µM

O=C(O)C=CC(F)(C(F)(F)F)C(F)(F)F
inactive: [1] | [3] | [4] | [5] | [6] | [7] | [8] | [9] | [10]
active: [3] 0.219 µM

Cc1ccc2c(c1N)C(=O)c1ccccc1C2=O
active: [3] 20 µM
inactive: [4] | [5] | [6] | [7]

CCOP(=S)(S)OCC
inactive: [3] | [4] | [5] | [6] | [7]

CCOP(=S)(OCC)SCS(=O)(=O)CC
inactive: [3] | [4] | [5] | [6] | [7]

CO/N=C(/C(=O)OC)c1ccccc1COc1ccccc1C
active: [1] 82.5 µM | [2] 2.98 µM

O=P1(N(CCCl)CCCl)NCCCO1 (centres undefined)
inactive: [1]

O=C(O)C(F)(F)OC(F)(F)C(F)(F)OC(F)(F)C(=O)O
inactive: [1] | [3] | [4] | [5] | [6] | [7] | [8] | [9] | [10]

C=CC(=O)OCC(F)(F)C(F)F
active: [3] 12.4 µM and 21.8 µM | [4] 48.8 µM and 46.5 µM | [5] 30.6 µM and 34.5 µM | [7] 45.7 µM | [8] 52.2 µM | [9] 30 µM
inactive: [1] | [6] | [7] | [8] | [9] | [10]

O=C(O)C(F)(F)OC(F)(F)C(F)(F)OC(F)(F)F
inactive: [1] | [3] | [4] | [5] | [6] | [7] | [8] | [9] | [10]

O=C(O)C(F)(OC(F)(F)C(F)(F)C(F)(F)F)C(F)(F)F (centres undefined)
active: [2] 6.27 µM
inactive: [1] | [3] | [4] | [5] | [6] | [7] | [8] | [9] | [10]

O=P(OCC(Br)CBr)(OCC(Br)CBr)OCC(Br)CBr (centres undefined)
active: [3] 27.7 µM | [5] 27.7 µM
inactive: [4] | [6] | [7]

CCOP(=S)(NC(C)C)Oc1ccccc1C(=O)OC(C)C (centres undefined)
inactive: [4] | [6] | [7]
active: [3] 28.7 µM | [5] 20 µM

FC(F)(F)C(F)(C(F)(F)F)C(F)(F)C(F)(F)CC1CO1 (centres undefined)
inactive: [1] | [3] | [4] | [5] | [6] | [7] | [8] | [9] | [10]

CCC1(c2ccccc2)C(=O)N=C(O)NC1=O (centres undefined)
inactive: [1] | [2]

CC(C)(C)c1ccccc1OP(=O)(Oc1ccccc1)Oc1ccccc1
inactive: [6] | [7]
active: [2] 3.09 µM | [3] 29 µM | [4] 20 µM | [5] 28.2 µM
